Experimental data published in PubChem BioAssay (NCATS).
Values joined by “and” are separate entries in the source; they are usually repeats but may differ in a detail not shown here. Equal values may be shown once. Records with an inconclusive call do not appear. Active and inactive are the calls of the source. Unless noted, the call rests on the fitted dose curve; in most records, active means well fitted curve in either direction with a large enough effect (not every such curve was filed as active); inconclusive means small, poorly fitted or top-dose-only effect, or another doubt; inactive means flat fitted curve, though single readings scatter.

Key:
[1] = AP1 Signaling Pathway (AID 357); details: ME-180 AP-1-bla reporter, EGF-induced, beta-lactamase ratio, 5 h;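 further: ME-180 reporter cells stimulated with EGF at its EC50 level; on the % scale 0 is the no-effect control and ±100 the full control effect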
In short: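 Modulation of EGF-driven AP-1 transcription was assessed with a beta-lactamase reporter in ME-180 cells. Compound and EC50 EGF were co-incubated 5 hours at 37 °C before 2.5-hour CCF4 loading at room temperature and dual-emission reading.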

[2] = molecular target: Cytochrome P450 1A2 (Homo sapiens) (UniProt P05177); experiment: p450-cyp1a2 (AID 410; calls by dose curve; further: potency means the concentration at half of the fitted maximal effect;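 on activity change, negative = inhibition: -100% = full effect of reference inhibitor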); details: recombinant CYP1A2, luciferin-ME demethylation, luminescence; series mostly up to 57 µM
Cytochrome P450 1A2 (Homo sapiens), sequence (P05177 whole entry, looked up): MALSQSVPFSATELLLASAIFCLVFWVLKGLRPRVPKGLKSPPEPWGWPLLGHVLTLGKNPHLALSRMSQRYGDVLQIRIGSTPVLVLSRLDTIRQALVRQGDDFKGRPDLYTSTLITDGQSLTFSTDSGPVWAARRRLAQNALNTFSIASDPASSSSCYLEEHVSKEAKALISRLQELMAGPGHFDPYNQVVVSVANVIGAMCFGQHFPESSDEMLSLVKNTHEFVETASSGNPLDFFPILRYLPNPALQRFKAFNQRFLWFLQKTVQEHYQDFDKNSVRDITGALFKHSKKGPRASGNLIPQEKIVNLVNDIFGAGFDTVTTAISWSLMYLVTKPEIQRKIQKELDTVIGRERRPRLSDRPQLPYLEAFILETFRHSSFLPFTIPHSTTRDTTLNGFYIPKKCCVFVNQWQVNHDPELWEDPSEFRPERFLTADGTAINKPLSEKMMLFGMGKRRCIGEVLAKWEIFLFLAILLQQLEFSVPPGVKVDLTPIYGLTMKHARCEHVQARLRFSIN
In short: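 Luminescent readout of luciferin formed from Luciferin-ME by human CYP1A2; data normalized against complete inhibition by 57 uM furafylline. Enzyme 20nM, substrate 100uM at Km, 100mM KPO4 buffer, 60 min reaction at room temperature.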

[3] = Stat Signaling Pathway (AID 446); details: ME-180 SIE beta-lactamase reporter, IL-6 stimulated, 5 h; series mostly up to 17.2 µM;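 further: ME-180 cervical cancer cells given 40 pM IL-6 alongside compound; SIE-controlled beta-lactamase reporter measured as 460/530 nm FRET emission ratio; on the % scale 0 is the no-effect control and ±100 the full control effect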
In short: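 Screening format detects activators and inhibitors alike: ME-180 SIE-bla cells stimulated at 40 pM IL-6 for 5 hrs with compound, then dual-emission beta-lactamase read at 405 nm excitation.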

[4] = molecular target: Mitogen-activated protein kinase 10 (Mus musculus) (UniProt Q61831); experiment: JNK3 AlphaScreen Assay (AID 530); details: JNK3 lysate, c-Jun phosphorylation; series mostly up to 57.1 µM;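 further: kinase came from lysate of stimulated human HepG2 cells; signal reports phosphorylation of biotinylated GST-cJun 1-79 at Ser73 with 10 µM ATP; on the % scale 0 is the no-effect control and ±100 the full control effect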
In short: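 Pre-activated (IL-1β/TNFα) JNK3 in HepG2 lysates phosphorylates biotin-GST-cJun(1-79), 10 uM ATP; anti-phospho-cJun(Ser73) AlphaScreen read at room temperature, pH 7.6 Tris buffer. Compounds pre-incubated 15 min as titrations.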

[5] = NFAT Signaling Pathway (AID 444); details: Jurkat NFAT-bla M1, carbachol, beta-lactamase ratio, 5 h;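 further: carbachol stimulus at about its EC50 of 1 µM final; on the % scale 0 is the no-effect control and ±100 the full control effect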
In short: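 Jurkat cells with NFAT-driven β-lactamase reporter and co-expressed M1 receptor, stimulated with carbachol (final 1 uM, ~EC50), compound titration, 5 h at 37 °C. CCF4 loaded 1 h at RT; 460/530 nm ratio gave %activity and AC50.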

[6] = molecular target: Glucocorticoid receptor (Homo sapiens) (UniProt P04150); experiment: GR-GFP Redistribution (AID 450;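 active means compounds whose dose series gives a full or clear partial fitted curve of increased nuclear translocation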; further: potency means the concentration at half of the fitted maximal effect); details: U2OS GR-GFP nuclear translocation, laser cytometry, 2 h
Glucocorticoid receptor (Homo sapiens), sequence (P04150 whole entry, looked up, the tested form may be a part): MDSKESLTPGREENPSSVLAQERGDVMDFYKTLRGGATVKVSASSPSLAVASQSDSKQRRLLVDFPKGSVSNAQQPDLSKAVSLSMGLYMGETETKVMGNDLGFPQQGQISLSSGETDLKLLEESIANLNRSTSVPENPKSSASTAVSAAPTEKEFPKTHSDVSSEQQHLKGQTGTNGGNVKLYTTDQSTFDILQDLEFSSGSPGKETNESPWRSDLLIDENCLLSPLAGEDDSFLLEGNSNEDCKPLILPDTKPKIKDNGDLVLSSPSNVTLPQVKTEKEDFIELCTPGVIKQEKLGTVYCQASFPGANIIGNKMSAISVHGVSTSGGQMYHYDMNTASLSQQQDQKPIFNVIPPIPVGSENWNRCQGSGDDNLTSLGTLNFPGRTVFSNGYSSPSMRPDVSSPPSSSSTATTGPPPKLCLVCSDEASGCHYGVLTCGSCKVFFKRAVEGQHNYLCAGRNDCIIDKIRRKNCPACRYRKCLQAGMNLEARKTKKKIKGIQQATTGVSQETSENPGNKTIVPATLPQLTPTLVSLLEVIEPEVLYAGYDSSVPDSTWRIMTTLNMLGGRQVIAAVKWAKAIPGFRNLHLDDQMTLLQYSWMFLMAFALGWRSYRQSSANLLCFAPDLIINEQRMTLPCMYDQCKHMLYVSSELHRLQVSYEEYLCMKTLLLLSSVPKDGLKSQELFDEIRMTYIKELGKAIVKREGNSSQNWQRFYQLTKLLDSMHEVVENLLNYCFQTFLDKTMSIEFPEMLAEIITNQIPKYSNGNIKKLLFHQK

[7] = molecular target: Glucocorticoid receptor (Homo sapiens) (UniProt P04150); experiment: GR-EFC Redistribution (AID 451; calls by dose curve; further: potency means the concentration at half of the fitted maximal effect); details: CHO-K1 GR-EFC translocation, beta-gal luminescence, 2 h
In short: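 CHO-K1 cells expressing nuclear EA and GR-ED fragments of b-gal; compounds titrated up to 46 uM final, 2 h at 37 C. GR nuclear translocation read as complemented b-gal luminescence after 1 h RT detection.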

[8] = Cell Viability - BJ (AID 421; calls by dose curve;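 further: potency means the concentration at half of the fitted maximal effect; cells exposed to compound for 40 hours at 37 °C before readout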); details: BJ fibroblast viability, qHTS
In short: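 Cytotoxicity in human BJ foreskin fibroblasts is scored as loss of cellular ATP after a 40-hour exposure, measured by luciferase luminescence. Controls are DMSO and 100 uM tamoxifen.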

[9] = Cell Viability - Jurkat (AID 426;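 active means dose-dependent loss of cell ATP signal giving a full or clear fitted curve, ranked by lower potency value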; further: potency means the concentration at half of the fitted maximal effect); details: qHTS
In short: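 qHTS, 1536-well; Jurkat E6-1, 5000 cells/well, complete medium; cpd 40 hr, 37 °C; CellTiter-Glo 20 min RT; luminescence. AC50 by Hill fit.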

[10] = Cell Viability - Hek293 (AID 427;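 active means compounds whose dose-response curve shows a full or clear partial loss of cell viability, called from curve shape rather than a numeric limit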;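 further: potency means the concentration at half of the fitted maximal effect; cells exposed to compound for 40 hours at 37 °C before reading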); details: qHTS
In short: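 qHTS, human embryonic kidney (adenovirus-transformed) cells; 40 hr cpd, 37 °C; CellTiter-Glo ATP luminescence. Norm: DMSO = 0, 100 uM tamoxifen = 100% inhibition. Hill-fit AC50.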

[11] = Cell Viability - HepG2 (AID 433; calls by dose curve;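 further: potency means the concentration at half of the fitted maximal effect; potency for ATP loss meaning cytotoxicity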); details: qHTS
In short: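 In this qHTS format, a 40 h, 37 °C compound incubation of HepG2 cells in complete medium precedes a 20 min CellTiter-Glo step at room temperature. Tamoxifen and doxorubicin serve as positive controls; Hill-equation fits yield AC50.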

[12] = Cell Viability - MRC5 (AID 434; calls by dose curve;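 further: potency means the concentration at half of the fitted maximal effect; potency reflects cytotoxicity seen as loss of intracellular ATP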); details: MRC5 lung fibroblast viability, qHTS
In short: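 MRC5 normal human lung fibroblasts, 1500 cells/well, exposed to compound for 40 hr at 37 C. Cellular ATP was read by CellTiter-Glo luminescence; data normalized to DMSO and 100 uM tamoxifen, with AC50 from Hill fits.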

[13] = Cell Viability - SK-N-SH (AID 435; calls by dose curve;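 further: potency means the concentration at half of the fitted maximal effect; compound exposure lasted 40 h at 37 °C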); details: SK-N-SH neuroblastoma cell viability qHTS
In short: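 Human neuroblastoma line, 40 h exposure at 37 °C, ATP quantified via luciferase luminescence; DMSO and 100 uM tamoxifen define 0 and 100% inhibition for AC50 fitting.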

[14] = Cell Viability - N2a (AID 540; active means well fitted curve in the direction sought with a large enough effect; an effect the other way counts as inactive or inconclusive;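 further: plate controls were DMSO alone for no effect and tamoxifen control for full effect; nearly all actives have a fitted effect of over 45% in size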); details: N2a mouse neuroblastoma cell viability; series mostly up to 92.2 µM
In short: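 Luminescent ATP signal (CellTiter-Glo, 20 min at room temperature) served as the viability read-out after N2a cells were treated with compounds for 40 hours at 37 °C. Concentration-response data were fitted to the Hill equation for AC50.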

[15] = Cell Viability - NIH 3T3 (AID 541; active means well fitted curve in the direction sought with a large enough effect; an effect the other way counts as inactive or inconclusive;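 further: plate controls were DMSO alone for no effect and tamoxifen positive control for full effect; nearly all actives have a fitted effect of over 25% in size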); details: NIH 3T3 cell viability, qHTS; activity change, negative = cytotoxicity: at 92.2 µM (top of the series)
In short: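 Luminescent ATP signal (CellTiter-Glo) served as the viability read-out after NIH 3T3 cells were exposed to compounds over a concentration range for 40 hr at 37 °C. Hill-equation modelling of concentration-response data gave AC50.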

[16] = Cell Viability - HUV-EC-C (AID 542; active means well fitted curve in the direction sought with a large enough effect; an effect the other way counts as inactive or inconclusive; further: on the % scale 0 is the no-effect control and ±100 the full control effect; nearly all actives have a fitted effect of over 35% in size); details: HUV-EC-C endothelial cell viability, qHTS; series mostly up to 92.2 µM
In short: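 qHTS cytotoxicity: HUV-EC-C, 1000 cells/well, 5 hr settle, compound 40 hr 37 °C, CellTiter-Glo, luminescence. AC50 via Hill equation.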

[17] = Cell Viability - H-4-II-E (AID 543; active means well fitted curve in the direction sought with a large enough effect; an effect the other way counts as inactive or inconclusive; further: on the % scale 0 is the no-effect control and ±100 the full control effect; nearly all actives have a fitted effect of over 35% in size); details: H-4-II-E rat hepatoma viability; series mostly up to 92.2 µM
In short: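 Luminescent ATP signal (CellTiter-Glo) served as the viability read-out, with cytotoxicity seen as a concentration-dependent ATP drop. Cells were treated for 40 hours in complete medium. AC50 values derive from Hill-equation modelling.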

[18] = Cell Viability - SH-SY5Y (AID 544; active means well fitted curve in the direction sought with a large enough effect; an effect the other way counts as inactive or inconclusive;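 further: 0% = DMSO alone and -100% = 100 µM tamoxifen; nearly all actives have a fitted effect of over 55% in size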); details: SH-SY5Y neuroblastoma cell viability; series mostly up to 92.2 µM
In short: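 Luminescent ATP read-out (CellTiter-Glo) measures loss of viable SH-SY5Y neuroblastoma cells after 40 hr compound exposure at 37 °C. AC50 values derive from standard Hill modelling of qHTS concentration-response data.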

[19] = Cell Viability - Renal Proximal Tubule (AID 545; active means well fitted curve in the direction sought with a large enough effect; an effect the other way counts as inactive or inconclusive;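 further: 0% = DMSO only and -100% = 100 µM tamoxifen; nearly all actives have a fitted effect of over 40% in size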); details: renal proximal tubule cells viability, primary cells of rat origin; activity change, negative = cytotoxicity: at 91.7 µM (top of the series)
In short: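 In this qHTS format, normal rat kidney-derived proximal tubule cells in complete culture medium receive compound titrations, then sit 40 hours at 37 °C before luciferase-based ATP quantitation; potency is reported as AC50 from concentration-response curves.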

CCn1cc(C(=O)O)c(=O)c2cc3c(cc21)OCO3
active: Potency [2] 5.01 µM and 2.51 µM
inactive: activity change, negative = inhibition ([1]; at 17.2 µM (top of the series)) -4.15% | activity change, negative = inhibition ([1]; at 38 µM (top of the series)) -1.96% | outcome [3] | Potency [4]

C[N+](C)(C)CCCCCCCCCC[N+](C)(C)C
inactive: activity change, negative = inhibition ([1]; at 17.2 µM (top of the series)) 5.88% and 0.653% | activity change, negative = inhibition ([1]; at 38 µM (top of the series)) 6.36% | Potency [2] | activity change, negative = inhibition ([5]; at 17.2 µM (top of the series)) -20.5% and -5.13% | activity change, negative = inhibition ([5]; at 38 µM (top of the series)) -4.26% | outcome [3] | Potency [6] > 46 µM and > 20.6 µM | Potency [7] > 46 µM and > 20.6 µM | Potency [4]

CN(C)CCOC(=O)COc1ccc(Cl)cc1
inactive: activity change, negative = inhibition ([1]; at 17.2 µM (top of the series)) 0.605% | activity change, negative = inhibition ([1]; at 38 µM (top of the series)) -0.251% | outcome [3] | Potency [6] > 46 µM and > 20.6 µM | Potency [7] > 46 µM and > 20.6 µM | Potency [4]
active: Potency [2] 15.8 µM and 10 µM

CN(C)C(=O)Oc1ccc[n+](C)c1
inactive: activity change, negative = inhibition ([1]; at 17.2 µM (top of the series)) 8.22% | activity change, negative = inhibition ([1]; at 38 µM (top of the series)) 9.9% | Potency [2] | activity change, negative = inhibition ([5]; at 17.2 µM (top of the series)) 4.78% | activity change, negative = inhibition ([5]; at 38 µM (top of the series)) 12% | outcome [3] | Potency [6] > 46 µM and > 20.6 µM | Potency [7] > 46 µM | Potency [4]

C[n+]1cc2c3c(ccc2c2ccc4cc5c(cc4c21)OCO5)OCO3
inactive: Potency [7] > 46 µM and > 20.6 µM | Potency [4]
active: activity change, negative = inhibition ([1]; at 17.2 µM (top of the series)) -119% | activity change, negative = inhibition ([1]; at 38 µM (top of the series)) -111% | Potency [2] 3.98 µM and 10 µM | activity change, negative = inhibition ([5]; at 38 µM (top of the series)) -48.1% | Potency [6] 6.57 µM

CCCCNC(=O)NS(=O)(=O)c1ccc(C)cc1
inactive: activity change, negative = inhibition ([1]; at 17.2 µM (top of the series)) -5% and 1.1% | activity change, negative = inhibition ([1]; at 38 µM (top of the series)) 6.49% | Potency [2] | Potency [8] > 92 µM | Potency [9] > 92 µM | Potency [10] > 92 µM | Potency [11] > 92 µM | Potency [12] > 92 µM | Potency [13] > 92 µM | activity change, negative = inhibition ([5]; at 17.2 µM (top of the series)) -4.27% | activity change, negative = inhibition ([5]; at 38 µM (top of the series)) 12.5% | outcome [3] | Potency [6] > 46 µM and > 20.6 µM | Potency [7] > 46 µM and > 20.6 µM | Potency [4] | outcome [14] | activity change, negative = cytotoxicity [15] -10.4% | Potency [16] | Potency [17] | Potency [18] | activity change, negative = cytotoxicity [19] -6.67%

CCN(CC)CCOCCOC(=O)C1(c2ccccc2)CCCC1
active: Potency [2] 12.6 µM
inactive: activity change, negative = inhibition ([1]; at 17.2 µM (top of the series)) -7.4% | activity change, negative = inhibition ([1]; at 38 µM (top of the series)) 16.3% | outcome [3] | Potency [6] > 46 µM and > 20.6 µM | Potency [7] > 46 µM and > 20.6 µM | Potency [4]

CC(C)NNC(=O)c1ccncc1
inactive: activity change, negative = inhibition ([1]; at 17.2 µM (top of the series)) 5.09% | activity change, negative = inhibition ([1]; at 38 µM (top of the series)) -0.742% | Potency [2] | activity change, negative = inhibition ([5]; at 17.2 µM (top of the series)) -0.394% | activity change, negative = inhibition ([5]; at 38 µM (top of the series)) -0.596% | outcome [3] | Potency [6] > 46 µM and > 20.6 µM | Potency [7] > 46 µM and > 20.6 µM | Potency [4]

CCN(CC)CCNC(=O)c1cc(S(C)(=O)=O)ccc1OC
inactive: activity change, negative = inhibition ([1]; at 17.2 µM (top of the series)) -0.734% and 2.54% | activity change, negative = inhibition ([1]; at 38 µM (top of the series)) 5.15% | Potency [2] | activity change, negative = inhibition ([5]; at 17.2 µM (top of the series)) -6.77% and -21.4% | activity change, negative = inhibition ([5]; at 38 µM (top of the series)) -5.52% | outcome [3] | Potency [6] > 46 µM and > 20.6 µM | Potency [7] > 46 µM and > 20.6 µM | Potency [4]

CN1CCN(CC(=O)N2c3ccccc3C(=O)Nc3cccnc32)CC1
active: activity change, negative = inhibition ([5]; at 17.2 µM (top of the series)) -94.8%
inactive: activity change, negative = inhibition ([1]; at 17.2 µM (top of the series)) -3.75% and 6.17% | activity change, negative = inhibition ([1]; at 38 µM (top of the series)) 9.42% | Potency [2] | outcome [3] | Potency [6] > 46 µM and > 20.6 µM | Potency [7] > 46 µM and > 20.6 µM | Potency [4]

Cc1scc2c1N(C(=O)CN1CCN(C)CC1)c1ccccc1NC2=O
active: activity change, negative = inhibition ([5]; at 17.2 µM (top of the series)) -41.8% | activity change, negative = inhibition ([5]; at 38 µM (top of the series)) -72.8%
inactive: activity change, negative = inhibition ([1]; at 17.2 µM (top of the series)) 4.19% | activity change, negative = inhibition ([1]; at 38 µM (top of the series)) 15.1% | Potency [2] | outcome [3] | Potency [4]

CCCC(C(=O)OCCN(CC)CC)(c1ccccc1)c1ccccc1
inactive: activity change, negative = inhibition ([1]; at 17.2 µM (top of the series)) 16.9% | activity change, negative = inhibition ([1]; at 38 µM (top of the series)) 20.9% | Potency [2] | outcome [3] | Potency [6] > 46 µM and > 20.6 µM | Potency [7] > 46 µM and > 20.6 µM | Potency [4]

CCO/C([O-])=N/c1c[n+](N2CCOCC2)no1
inactive: activity change, negative = inhibition ([1]; at 17.2 µM (top of the series)) -2.58% and 9.89% | activity change, negative = inhibition ([1]; at 38 µM (top of the series)) 19.4% | Potency [2] | activity change, negative = inhibition ([5]; at 17.2 µM (top of the series)) -13.9% and -20.6% | activity change, negative = inhibition ([5]; at 38 µM (top of the series)) -9.67% | outcome [3] | Potency [6] > 46 µM and > 20.6 µM | Potency [7] > 46 µM and > 20.6 µM | Potency [4]
